# In PubChem BioAssay AID434970 (Sanford-Burnham Center for Chemical Genomics, 2010):
# Out of some 11,000 compounds screened, about 310 (2.8%) were called active. Rule as the data show it: active = activity change below about -85%; inactive = the rest. The list comes from a sample in which actives are over-represented; it also holds similar structures and randomly drawn compounds.
# System: intestinal alkaline phosphatase [Mus musculus]
# Assay: activators of mouse IAP, confirmation, biochemical, luminescence, single concentration (AID 434970)
# Conditions: purified mouse IAP, CDP-Star luminescence, 30 min, at 10 µM; activation factor: measured here: IAP activation factor, stronger effect = higher value; activity change, negative = activation: stronger effect = lower value
Structure (SMILES),activation factor,"activity change, negative = activation"
CCCCOC(=O)c1ccc(NC(=O)Nc2ccc(OC)c(OC)c2)cc1,1.64,-63.5% (inactive)
O=C(O)c1ccccc1NC(=S)NC(NC(=O)c1ccccc1[N+](=O)[O-])C(Cl)(Cl)Cl (configuration not stated),0.83,17% (inactive)
Cc1c(C(=O)N2CCN(c3ncccn3)CC2)sc2nc3n(c(=O)c12)CCCC3,1.11,-11.4% (inactive)
Cc1nn(C/C(C#N)=N\O)c(C)[n+]1N,0.961,3.9% (inactive)
CC1CCCC(C(=O)O)N1C(=O)CCS (configuration not stated),0.988,1.25% (inactive)
O=C(Nc1ccc(F)cc1)Nc1cc(OCC(F)(F)F)cc(OCC(F)(F)F)c1,2.11,-111% (active)
CCOC(=O)C1=CN(Cc2cccc(F)c2)S(=O)(=O)N(CC)C1c1ccc(F)c(Cl)c1 (configuration not stated),1.1,-9.9% (inactive)
CC1CCCN(C(C(=O)Nc2ccc(C(C)C)cc2)c2ccc3c(c2)OCO3)C1 (configuration not stated),1.73,-73.3% (inactive)
Cc1cc(NC(=O)Cn2c(=O)c3c(ncn3CC(C)C)n(Cc3ccccc3)c2=O)no1,1.09,-9.3% (inactive)
CC1(C)Cc2noc(N)c2C(C)(C)N1OC(=O)c1cccs1,1.04,-3.75% (inactive)
CCOC(=O)Cn1c(=O)c(-c2ccccc2NCc2ccccc2)nc2ccccc21,0.764,23.5% (inactive)
NS(=O)(=O)c1cc(C(=O)NC2CCSc3ccccc32)ccc1Cl (configuration not stated),0.16,84% (inactive)
CCOc1cc(/C=N\NC(=O)c2ccc(NC(=O)CC)cc2)ccc1OC(=O)c1ccccc1,1.02,-1.9% (inactive)
C#CCOCCOCCOCCNc1nc(N2CCN(C(=O)CCCCCCCCCCNC(=O)[C@H]([C@@H](C)CC)n3cc(CCCCN=C(N)N)nn3)CC2)nc(N2CCN(C(=O)CCCCCCCCCCNC(=O)[C@H](CCCCN)n3cc(C)nn3)CC2)n1,8.54,-754% (active)
CCOC(=O)c1cccc(NC(=O)CCS(=O)(=O)c2cccs2)c1,1.01,-0.85% (inactive)
COC(=O)c1ccc(CNC(=O)Cn2cnc3c(NCc4ccccc4)ncnc32)cc1,0.989,1.05% (inactive)
CCS(=O)(=O)Nc1ccc(C(=O)OC)cc1,0.912,8.8% (inactive)
Cc1ccc(NC(=O)c2ncn(CC(=O)NCC(C)c3ccccc3)n2)cc1C (configuration not stated),0.995,0.5% (inactive)
CCc1cc(Cn2nc(-c3ccccc3)cc2C(=O)NCc2ccccc2OC)on1,1.99,-99.1% (active)

Structure (SMILES),activation factor,"activity change, negative = activation"
Cc1cc(C)cc(NC(=O)CCc2nc3ccccc3[nH]2)c1,1.04,-3.9% (inactive)
Cc1ccc(-c2nnn(CC(=O)N3CCCc4ccccc43)n2)cc1,1.06,-6.35% (inactive)
Cc1ccc(NC(=O)Nc2ccc(F)c(Cl)c2)cc1,1.35,-35% (inactive)
O=C(NCC1CC1)C1CCCN(S(=O)(=O)c2ccc(-n3cnnn3)cc2)C1 (configuration not stated),1.01,-0.9% (inactive)
Cc1ccccc1NC1=C(Cl)C(=O)OC1OC(C)C (configuration not stated),0.976,2.45% (inactive)
S=C(NCCCc1ccccc1)Nc1ccccc1Cl,1.26,-26.2% (inactive)
CC(NC(=O)Nc1ccc(Cl)cc1)c1ccc2c(c1)OCO2 (configuration not stated),2.53,-153% (active)
Cc1onc(-c2ccccc2)c1CNC(=O)Nc1cccc(Cl)c1,2.33,-133% (active)
CCOC(=O)N1CCN(C(=O)Nc2ccc(Cl)cc2Cl)CC1,1.02,-1.6% (inactive)
CC1CCCC(NC(=S)Nc2ccc(SC(F)F)cc2)C1C (configuration not stated),2.09,-109% (active)
O=C(NC[C@@H]1CC[C@@H](Cc2ccc(-c3ccccc3)cc2)O1)Nc1ccc(Br)cc1,4.1,-310% (active)
CC(C)N(C(=O)[C@H]1C[C@H](CC(=O)NCCCn2ccnc2)C(=O)N2CCc3c([nH]c4cc(CCC(=O)N(C)C)ccc34)[C@]12C)C(C)C,0.995,0.5% (inactive)
O=C(OCC1OC2C(Oc3nc(=O)ccn32)C1O)c1ccccc1 (configuration not stated),1.02,-1.5% (inactive)
Cc1[nH]ccc(=O)c1OCc1c(Cl)cccc1Cl,0.957,4.3% (inactive)
CCOc1ccc(-n2cc(C(=O)Nc3cccc(Cl)c3)c3cc(OC)c(OC)cc3c2=O)cc1,1.1,-10.2% (inactive)
CC1(C)N=C(N)NC(Nc2ccccc2)=N1,1.04,-4% (inactive)
CCOc1ccc(C(=S)N2CCCC2)cc1,0.949,5.1% (inactive)
C#CCOCCOCCOCCNc1nc(N2CCN(C(=O)CCCCCCCCCCNC(=O)[C@H](CCCN=C(N)N)n3cc(C[C@@H](C)CC)nn3)CC2)nc(N2CCN(C(=O)CCCCCCCCCCNC(=O)[C@@H]([C@H](C)CC)n3cc(CCCCCN)nn3)CC2)n1,6.19,-519% (active)
CC(C)CC(=O)NC(NC(=S)Nc1sc2c(c1C#N)CCCC2)C(Cl)(Cl)Cl (configuration not stated),0.587,41.3% (inactive)

Structure (SMILES),activation factor,"activity change, negative = activation"
CC(C)=CCC/C(C)=C/CNC(=O)C[C@H]1C[C@H](C(=O)N(C(C)C)C(C)C)[C@@]2(C)c3[nH]c4cc(-c5ccco5)ccc4c3CCN2C1=O,1.39,-39.4% (inactive)
COc1ccc(NC(=O)Nc2ccc3c(c2)C(=O)N([C@H](C)CO)C[C@H](C)[C@@H](CN(C)C(=O)Nc2ccc(C(F)(F)F)cc2)O3)cc1,1.69,-68.8% (inactive)
CCOc1ccc(CCNC(=O)c2cc(-c3ccccc3)c(N3CCOCC3)s2)cc1OCC,1.74,-73.9% (inactive)
N#CCc1ccc(NC(=O)Nc2cccc3ccccc23)cc1,1.89,-89.1% (inactive)
COc1ccc(Cl)cc1C(=O)Nc1ccc2c(c1)OCO2,1.1,-10.2% (inactive)
O=C(Nc1cccn(Cc2ccccc2)c1=O)NC1CCCCC1,0.945,5.5% (inactive)
CCCc1cc(=O)[nH]c(SCC(=O)N(C)CC(=O)Nc2ccccc2CC)n1,0.825,17.6% (inactive)
O=C(Cn1cnc2c(NCc3ccccc3)ncnc21)NCc1ccc2[nH]ccc2c1,1.1,-9.85% (inactive)
CC(C)[C@@H](CO)N(C)S(=O)(=O)c1ccccc1Br,1.01,-0.85% (inactive)
CCCCOc1ccc(NC2=NC3(CCCCC3)N=C(N)N2)cc1,5.53,-453% (active)
Cc1cc(C)cc(NC2=NC3(CCCCC3)N=C(N)N2)c1,3.22,-222% (active)
CNC[C@@H]1Oc2ccc(NC(=O)Nc3cccc4ccccc34)cc2C(=O)N([C@@H](C)CO)C[C@@H]1C,2.43,-143% (active)
O=C(Cc1cccs1)Nc1nnc(CCc2ccccc2)s1,1.15,-14.7% (inactive)
CCOc1ccc(NC(=O)Nc2cc(OCC(F)(F)F)cc(OCC(F)(F)F)c2)cc1,2.08,-108% (active)
COc1ccc(NC(=O)Nc2ccc3c(c2)N(C)C(=O)CS3)cc1Cl,1.91,-90.9% (inactive)
O=C(NC1CCCCCCC1)c1cnccn1,0.972,2.85% (inactive)
COc1cccc(-n2c(SCC(=O)Nc3nccs3)nnc2-c2ccoc2C)c1,0.982,1.8% (inactive)
Cc1cc(C)n(CCCN2CCC(C(=O)Nc3cccc(-c4cccc(F)c4)c3)CC2)n1,3.01,-202% (active)
